Records with an inconclusive call do not appear. The source holds several records for some structures; these can differ, active in one and inactive in another. Calls of active or inactive are those of the source. Rule for the calls, unless noted: active = hit-call score of the fitted dose curve at least 0.9, where 1 is the maximum; inactive = score below 0.9.
Assays:
[1] = CCTE_Harrill_HTTr_Viability_MCF7: CCTE's 6-hour Cell Viability Assessment for the High-Throughput Transcriptomics (HTTr) Platform, in MCF-7 cells cultured in DMEM + 10% fetal bovine serum, Harrill Lab (AID 2284010)
How it was run: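 Viability measured through PI dye exclusion by high-content imaging at 6 h post-dosing.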

[2] = CCTE_Harrill_HTTr_Apoptosis_MCF7: CCTE's 6-hour Apoptosis Assessment for the High-Throughput Transcriptomics (HTTr) Platform, in MCF-7 cells cultured in DMEM + 10% fetal bovine serum, Harrill Lab (AID 2284011)
How it was run: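 Read-out: CellEvent Caspase 3/7 Green signal by high content imaging, gain-of-signal indicating apoptosis. MCF-7 cells, DMEM + 10% FBS, eight-point dilution series, 6 h exposure. Curves fitted bidirectionally relative to DMSO negative control.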

[3] = CCTE_Shafer_MEA_acute_burst_number: CCTE's Neural Acute Assay for Single-Electrode Bursts, Shafer Lab (AID 2284013)
How it was run: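 Primary rat cortical neurons on 16-electrode MEA wells, treated on DIV 13 or 15 with compound at 0.03-40 uM. Single-electrode burst count from 40-min recordings at 37 C before and after exposure; percent change from baseline per well, DMSO negative control.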

[4] = CCTE_Shafer_MEA_acute_burst_duration_mean: CCTE's Neural Acute Assay for Mean Burst Duration, Shafer Lab (AID 2284014);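 note: hits are decreases in mean burst duration relative to DMSO controls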
How it was run: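 Rat primary cortical neurons on 48-well MEA, treated at DIV 13 or 15 with 0.03-40 uM in at least 3 wells. Value is percent change in mean burst duration, comparing 40 min recordings at 37 C before and during exposure.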

[5] = CCTE_Shafer_MEA_acute_per_burst_spike_number_mean: CCTE's Neural Acute Assay for Average Number of Spikes Per Burst, Shafer Lab (AID 2284015);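 note: hits are decreases in mean spikes per burst versus baseline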
How it was run: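 Rat primary cortical neurons on 48-well MEAs (DIV 13 or 15) were treated with 0.03-40 uM compound at 37 C. Mean spikes per burst over 40 min were recorded before and after exposure and expressed as percent change from baseline, relative to DMSO.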

[6] = CCTE_Shafer_MEA_acute_interburst_interval_mean: CCTE's Neural Acute Assay for Mean Interburst Interval, Shafer Lab (AID 2284016);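 note: percent change of mean interburst interval versus each well's own pre-dose baseline; curves fitted for decrease in interburst interval relative to DMSO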
How it was run: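 Rat primary cortical neurons on 48-well MEAs at DIV 13 or 15 were exposed acutely to 0.03-40 uM. Spikes detected at 8x rms noise, 37 C. Mean interburst interval from 40 min recordings expressed as percent change from 40 min pre-treatment baseline.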

[7] = CCTE_Shafer_MEA_acute_burst_percentage_mean: CCTE's Neural Acute Assay for Percentage of Spikes in a Burst, Shafer Lab (AID 2284017);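 for AC50: curve fitted for loss of signal so potency reflects decreased burst percentage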
How it was run: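 Primary rat cortical neurons on 48-well MEA plates, treated on DIV 13 or 15 at 0.03-40 uM. Spikes detected at 8x rms noise at 37C; percent change from 40-min baseline to 40-min post-dose recording, fitted versus DMSO.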

[8] = CCTE_Shafer_MEA_acute_burst_percentage_std: CCTE's Neural Acute Assay for Standard Deviation of Burst Percentage, Shafer Lab (AID 2284018);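 note: fitted in the negative direction so actives lower burst percentage SD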
How it was run: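 Rat primary cortical neurons on 48-well MEAs, DIV 13 or 15, 37 C. 40-min baseline then 40-min recording with compound (0.03-40 uM); well-level SD of per-electrode burst spike percentage, expressed as percent change from baseline.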

[9] = CCTE_Shafer_MEA_acute_per_network_burst_spike_number_mean: CCTE's Neural Acute Assay for Average Number of Spikes in a Network Burst, Shafer Lab (AID 2284019);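 for AC50: curve fitted for loss of signal so actives reduce spikes per network burst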
How it was run: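 Rat primary cortical neurons on 48-well MEA at DIV 13 or 15, 37 C; compounds 0.03-40 uM, at least three wells each. 40-min baseline then 40-min exposure recording; percent change in mean spikes per network burst.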

[10] = CCTE_Shafer_MEA_acute_per_network_burst_spike_number_std: CCTE's Neural Acute Assay for Standard Deviation of Number of Spikes in a Network Burst, Shafer Lab (AID 2284020);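 note: fitted for decrease in spike-number SD versus DMSO so actives lower it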
How it was run: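 Rat primary cortical neurons on 48-well MEA (16 electrodes/well), treated DIV 13 or 15 at 0.03-40 uM, ≥3 wells per compound. 40 min recordings at 37 C before and after dosing; value is percent change in network-burst spike-number SD, negative direction vs DMSO.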

[11] = CCTE_Shafer_MEA_acute_per_network_burst_electrodes_number_mean: CCTE's Neural Acute Assay for Mean Number of Electrodes in a Network Burst, Shafer Lab (AID 2284021);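 note: curves fitted for decreases only so hits reduce electrodes per burst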
How it was run: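 Readout: % change in mean electrodes active per network burst, post- vs pre-treatment, each well. Spikes detected at 8x rms noise after 300-5000 Hz band-pass; rat cortical cultures, DIV 13/15, compounds 0.03-40 uM, DMSO baseline.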

[12] = CCTE_Shafer_MEA_acute_cross_correlation_area: CCTE's Neural Acute Assay for Area of Cross Correlation, Shafer Lab (AID 2284024);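 note: area under pooled inter-electrode spike cross-correlation near zero lag as percent change from own baseline; curves fitted for loss of cross-correlation area so actives lower synchrony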
How it was run: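 Rat cortical cultures, DIV 13/15, MEA; spikes detected at 8x rms noise (300-5000 Hz band-pass). Compound 0.03-40 uM, ≥3 wells each. Readout: % change in pooled inter-electrode cross-correlation area vs own baseline; DMSO negative control.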

[13] = CCTE_Shafer_MEA_acute_cross_correlation_HWHM: CCTE's Neural Acute Assay for Cross Correlation at Half Width at Half Maximum, Shafer Lab (AID 2284026);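 note: percent change per well from pre-dose baseline in spike cross-correlogram half width; hits are a decrease in cross-correlogram half width relative to DMSO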
How it was run: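 Read-out: half width at half maximum of action-potential cross-correlogram, percent change versus pre-treatment baseline, fitted in loss direction against DMSO. Rat cortical cultures, DIV 13 or 15, dosed 0.03-40 uM, 40-min recordings at 37 C.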

[14] = CCTE_Shafer_MEA_acute_synchrony_index: CCTE's Neural Acute Assay for Synchrony, Shafer Lab (AID 2284027);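 note: network synchrony index of spontaneous spiking in primary rat cortical neurons on MEAs; fitted for loss of signal so actives lower synchrony relative to DMSO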
How it was run: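 Spontaneous firing of mature rat cortical networks is captured extracellularly on microelectrode arrays at 37 C, with wells needing ≥10 active electrodes. Each compound (0.03-40 uM) is judged by the change in synchrony index from baseline over 40 min.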

[15] = molecular target: Estrogen receptor (Homo sapiens) (UniProt P03372); test: CCTE_Deisenroth_AIME_384WELL_LUC_Active: CCTE's 384-well Estrogen Receptor Transactivation Assay with AIME metabolic competence (ERTA luciferase; metabolism positive), Deisenroth Lab (AID 2284030; active = hit-call score of the fitted dose curve at least 0.9, where 1 is the maximum)
Sequence of Estrogen receptor (Homo sapiens) (P03372 whole entry, looked up): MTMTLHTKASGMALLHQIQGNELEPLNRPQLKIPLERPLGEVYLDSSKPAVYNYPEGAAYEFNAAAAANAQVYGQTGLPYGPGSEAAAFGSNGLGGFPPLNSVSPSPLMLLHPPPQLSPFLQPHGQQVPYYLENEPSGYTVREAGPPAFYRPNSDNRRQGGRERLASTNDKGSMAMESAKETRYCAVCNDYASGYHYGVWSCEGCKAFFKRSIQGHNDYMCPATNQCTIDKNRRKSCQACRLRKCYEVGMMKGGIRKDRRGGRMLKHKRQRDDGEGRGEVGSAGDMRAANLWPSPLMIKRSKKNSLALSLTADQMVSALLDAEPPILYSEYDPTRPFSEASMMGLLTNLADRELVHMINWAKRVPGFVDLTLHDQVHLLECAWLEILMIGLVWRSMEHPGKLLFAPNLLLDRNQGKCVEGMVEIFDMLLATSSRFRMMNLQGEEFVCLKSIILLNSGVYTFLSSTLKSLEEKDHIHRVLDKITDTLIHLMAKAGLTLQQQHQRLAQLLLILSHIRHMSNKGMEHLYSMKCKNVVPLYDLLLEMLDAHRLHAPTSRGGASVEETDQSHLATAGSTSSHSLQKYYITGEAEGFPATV
How it was run: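 Readout: bioluminescent luciferase induction in VM7Luc4E2 cells 24 hour after receiving medium from a 2 h rat hepatic S9 (induced, alginate microsphere) metabolism step. Concentrations 0.002 - 200 uM; activity scaled to 17beta-estradiol positive control.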

[16] = CCTE_Shafer_MEA_dev_firing_rate_mean: CCTE's Neural Network Formation Assay for Mean Firing Rate, Shafer Lab (AID 2284031);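 note: AUC of well mean spike rate recorded on DIV 5 7 9 and 12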;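 for AC50: curve fitted for loss of firing so AC50 reflects decreased mean firing rate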
How it was run: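 Developing rat cortical networks on MEA plates undergo 12-day compound exposure. Firing frequency, averaged across active electrodes, is integrated as area under the curve over four recording days, referenced to DMSO.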

Measured: AC50

CCNP(=S)(OC)O/C(C)=C/C(=O)OC(C)C (stereo not given)
inactive: [1] | [2]

CC(C)NC(=O)N1CC(=O)N(c2cc(Cl)cc(Cl)c2)C1=O
inactive: [1] | [2]

Nc1c(Cl)c(F)nc(OCC(=O)O)c1Cl
not listed: [15] | [16]
inactive: all other assays above

COP(=S)(OC)SCn1nnc2ccccc2c1=O
active: [9] 24.1 µM
inactive: [1] | [2] | [3] | [4] | [5] | [6] | [7] | [8] | [9] | [10] | [11] | [12] | [13] | [14] | [15] | [16]

COCC(=O)N(c1c(C)cccc1C)C(C)C(=O)OC (stereo not given)
not listed: [15] | [16]
inactive: all other assays above

O=C(Nc1ccccc1-c1ccc(Cl)cc1)c1cccnc1Cl
inactive: [1] | [2] | [3] | [4] | [5] | [6] | [8] | [9] | [10] | [11] | [12] | [15] | [16]
active: [7] 28.5 µM | [13] 23.5 µM | [14] 25.3 µM | [16] 4.96 µM

CCOP(=O)(OCC)Oc1nc(Cl)c(Cl)cc1Cl
active: [4] 0.00298 µM | [5] 0.00298 µM | [7] 34.9 µM | [8] 32.5 µM | [9] 0.00674 µM | [11] 0.0114 µM | [13] 34.8 µM | [14] 0.0262 µM
inactive: [1] | [2] | [3] | [6] | [10] | [12] | [15] | [16]

CC(C)=CC1C(C(=O)OCc2coc(Cc3ccccc3)c2)C1(C)C (stereo not given)
active: [6] 31.2 µM | [7] 15 µM | [8] 20 µM | [10] 20 µM | [11] 8.62 µM | [14] 20 µM
inactive: all other assays above

Clc1nc(Cl)nc(Nc2ccccc2Cl)n1
not listed: [15] | [16]
inactive: all other assays above

CC(C)C1(C)N=C(c2ncccc2C(=O)O)NC1=O (stereo not given)
not listed: [15] | [16]
inactive: all other assays above

Cc1nc(N(C)C)nc(OC(=O)N(C)C)c1C
active: [14] 20 µM
not listed: [15] | [16]
inactive: all other assays above

Reference: PubChem BioAssay (EPA / NIEHS)
